An excerpt weighted towards active compounds, which were near 32% of everything screened.
CYP2C9 inh – human CYP2C9 inhibition; CYP2C9 Supersomes, luciferin-H conversion, luminescence; 96,000 compounds, 20% hits; inhibition, % at 5 µM; P11712; AID 777;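 active means blocking of liver enzyme CYP2C9 beyond about 50% at 5 µM, limit read from the data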
PostGolgi yeast – growth inhibition of a yeast mutant, post-Golgi transport screen; post-Golgi transport phenotypic cell assay; inhibition, % at 10 µM; 98,000 compounds, 0.9% hits;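 further: yeast cells grown in 1536-well plates; yeast grown about 18 h at 30C before absorbance read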
CYP2C19 inhib – inhibitors of human CYP2C19 | 96,000 compounds, 21% hits | inhibition, % at 5 µM | CYP2C19 Supersomes, luciferin-H EGE luminescence, 30 min | P33261;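 active means CYP2C19 inhibition above a set limit at 5 µM in the primary screen, cut at about 50% in these data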
CYP2C19 activ – cytochrome P450 2C19 (human) activation | P33261 | recombinant CYP2C19, luciferin-H EGE luminescence; stronger effect = higher value; 0 = fully inhibited enzyme, 1 = untreated enzyme | activation factor at 5 µM | 96,000 tested, under 10 active | AID 1025;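 active means activation factor of at least 2 at 5 µM in the primary screen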
PostGolgi ctrl – growth of the yeast control strain, post-Golgi counter-screen; AID 738; inhibition, % at 10 µM; 98,000 compounds, 5% hits; efflux-deficient yeast background strain, growth absorbance A615, 16 h
CYP2C9 act – activators of human CYP2C9 | P11712 | recombinant CYP2C9, luciferin-H conversion, luminescence; stronger effect = higher value; factor 1 = untreated enzyme, 0 = blocked | activation factor at 5 µM | 96,000 compounds, 1.4% hits | AID 1024;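 active means activation factor of 2 or more for CYP2C9 at a 5 µM dose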
A number is an active result; n = inactive; x = no result given. Unless noted, no stated cut-off is given here; in the data, active means inhibition above about 30%; inactive means the rest.

SMILES	CYP2C9 inh	PostGolgi yeast	CYP2C19 inhib	CYP2C19 activ	PostGolgi ctrl	CYP2C9 act
CC(Sc1nnc(C2CCCCC2)n1N)C(=O)NCc1ccc2c(c1)OCO2 (configuration not stated)	n	n	n	n	n	n
O=C(CSc1nnc(NC2CCCCC2)s1)Nc1ccc(N2CCOCC2)cc1	n	n	n	n	n	n
Cc1sc(NC(=O)CSc2nnnn2C2CCCCC2)c(C#N)c1C	n	n	n	n	n	n
c1ccc(Cn2nnc3c(N4CCOCC4)ncnc32)cc1	n	n	76	n	n	n
Cc1ccc(NC(=O)Nc2cccs2)cc1	n	n	n	n	38	n
O=C(Cn1nnc(-c2ccccc2)n1)Nc1ccccc1N1CCOCC1	73.7	n	63.4	n	n	n
CCSc1nnc(NC(=O)CCc2ccccc2)s1	n	n	n	n	n	n
O=C(COc1cccc2ccccc12)N/N=C/c1ccc(Sc2nc3ccccc3s2)o1	n	n	n	n	n	n
CC(=O)COc1ccccc1OC(=O)c1ccco1	n	n	n	n	n	n
CCOC(=O)N1CCN(C(=O)COc2ccc(S(=O)(=O)NC(C)C)cc2)CC1	n	x	n	n	x	n
O=c1c(Cc2ccc(Cl)cc2)c(O)ccn1Cc1cccc(Cl)c1	n	n	n	n	n	n
Cc1cc(C(=O)OCn2nnc3ccccc3c2=O)c(C)o1	n	n	53.2	n	n	n
COC(=O)c1ccccc1NC(=O)COC(=O)c1ccco1	n	n	n	n	n	n
CC(=O)Nc1ccc(-c2nnc(SCC(=O)NCc3ccco3)n2C)cc1	n	n	n	n	33	n
O=C(N/N=C/c1ccccc1)c1sccc1OCc1ccc(F)cc1	70.0	n	n	n	68.2	n
Cc1cc(C)n(CC(=O)N/N=C/c2ccco2)n1	n	n	n	n	n	n
N#CCSc1nnc(Cc2cccc3ccccc23)n1C1CCCCC1	n	n	57	n	n	n
CCSc1nnc(NC(=O)C(C)(C)C)s1	n	n	52	n	n	n
O=C(COC(=O)c1ccccc1NC(=O)c1ccco1)Nc1ncc(Cl)cc1Cl	64	n	n	n	n	n
O=C(Cn1c(=O)n(-c2cccc(Cl)c2)c(=O)n1CC(=O)N1CCCCC1)N1CCCCC1	n	n	n	n	n	n
COc1ccc(S(=O)(=O)NCC(c2cccnc2)N2CCN(C)CC2)cc1C (configuration not stated)	x	n	x	x	n	x
CCOC(=O)c1cc(-c2ccccc2)sc1NC(=O)CN1C(=O)NC(CC)(c2ccccc2)C1=O (configuration not stated)	88.7	n	n	n	n	n
CCCc1nc(S(=O)(=O)Cc2ccc(Cl)cc2Cl)n[nH]1	n	n	73	n	n	n
CCC(C)NS(=O)(=O)c1ccc(NS(=O)(=O)c2ccc(F)cc2)cc1 (configuration not stated)	98	n	74	n	n	n
COc1ccc(N(CC(=O)NCc2cccs2)S(=O)(=O)c2c(C)nn(C)c2C)cc1	n	n	72	n	n	n
O=C(NC1CCCCC1)C1CCN(S(=O)(=O)N2CCOCC2)CC1	n	n	n	n	n	n
CCc1nccn1S(=O)(=O)c1cc(C)c(OC)cc1C	n	n	n	n	n	n
O=C1Nc2cc(Cl)c(Cl)cc2N(O)N1c1ccccc1	n	n	n	n	n	n
Cc1nc2ccc(N3C(=O)CCC3=O)cc2[nH]1	n	n	n	n	n	n
CC(C)CCn1c(SCC(=O)OCn2nnc3ccccc3c2=O)nc2ccccc2c1=O	n	n	n	n	n	n

Source: PubChem
